Assay results as given in PubChem BioAssay AID1159580 (chemical genetic matrix, 2015).
Screen size: about 5,500 compounds; about 2,000 (36%) were called active. About 18% were inconclusive and are not listed. Rule as the data show it: active = normalized growth mostly below about 0.91 (no sharp cut-off); inconclusive = no clear call, values can overlap the other calls; inactive = mostly above about 0.92. Some of the results follow.

Experiment: chemical genetic growth profiling, strain panel (AID 1159580);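 also: tested at 20 µM; growth read once vehicle control cultures reached saturation at 30 °C; 1 = growth at the plate median or of vehicle wells; lower values mean less growth of the strain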
Conditions: growth OD

Measured: normalized growth

NC[C@H](O)c1ccc(O)c(O)c1
active: S. cerevisiae deletion strains, locus YMR058W, strain fet3, hits give low values 0.841
inactive: S. cerevisiae deletion strains, locus YJR066W, strain TOR1, hits give low values 0.934 | S. cerevisiae deletion strains, locus YJR075W, strain HOC1, hits give low values 1.02 | S. cerevisiae deletion strains, locus YKL009W, strain mrt4, hits give low values 1 | S. cerevisiae deletion strains, locus YKL068W, hits give low values 1.01 | S. cerevisiae deletion strains, locus YKL085W, strain MDH1 (second series), hits give low values 1.01 | S. cerevisiae deletion strains, locus YKL085W, strain MDH1, hits give low values 1.01 | S. cerevisiae deletion strains, locus YKL160W, strain elf1, hits give low values 1.02 | S. cerevisiae deletion strains, locus YKL190W, strain CNB1, hits give low values 1.01 | S. cerevisiae deletion strains, locus YKR001C, strain vps1, hits give low values 0.999 | S. cerevisiae deletion strains, locus YKR026C, strain gcn3, hits give low values 1 | S. cerevisiae deletion strains, locus YKR091W, strain srl3, hits give low values 1.01 | S. cerevisiae deletion strains, locus YLL001W, strain dnm1, hits give low values 1.02 | S. cerevisiae deletion strains, locus YLL026W, hits give low values 1.02 | S. cerevisiae deletion strains, locus YLL041C, strain sdh2, hits give low values 1 | S. cerevisiae deletion strains, locus YLR027C, strain aat2, hits give low values 1.01 | S. cerevisiae deletion strains, locus YLR039C, strain RIC1, hits give low values 1 | S. cerevisiae deletion strains, locus YLR058C, strain SHM2, hits give low values 1.01 | S. cerevisiae deletion strains, locus YLR102C, strain apc9, hits give low values 1.02 | S. cerevisiae deletion strains, locus YLR113W, strain HOG1, hits give low values 0.97 | S. cerevisiae deletion strains, locus YLR221C, strain rsa3, hits give low values 1.01 | S. cerevisiae deletion strains, locus YLR258W, strain gsy2, hits give low values 1.01 | S. cerevisiae deletion strains, locus YLR262C, strain YPT6 (second series), hits give low values 1.02 | S. cerevisiae deletion strains, locus YLR262C, strain YPT6, hits give low values 1.04 | S. cerevisiae deletion strains, locus YLR268W, strain sec22, hits give low values 1.04 | S. cerevisiae deletion strains, locus YLR320W, strain mms22, hits give low values 1.04 | S. cerevisiae deletion strains, locus YLR330W, strain CHS5, hits give low values 1.01 | S. cerevisiae deletion strains, locus YLR342W, strain FKS1 (second series), hits give low values 1.01 | S. cerevisiae deletion strains, locus YLR342W, strain FKS1, hits give low values 1.01 | S. cerevisiae deletion strains, locus YLR357W, strain rsc2, hits give low values 0.938 | S. cerevisiae deletion strains, locus YLR370C, strain arc18, hits give low values 1.01 | S. cerevisiae deletion strains, locus YLR371W, strain rom2, hits give low values 1.03 | S. cerevisiae deletion strains, locus YLR384C, strain iki3, hits give low values 1 | S. cerevisiae deletion strains, locus YLR418C, strain cdc73, hits give low values 1 | S. cerevisiae deletion strains, locus YML016C, strain PPZ1, hits give low values 1 | S. cerevisiae deletion strains, locus YML032C, strain rad52, hits give low values 1.02 | S. cerevisiae deletion strains, locus YML120C, strain ndi1, hits give low values 1 | S. cerevisiae deletion strains, locus YML124C, strain tub3, hits give low values 1.01 | S. cerevisiae deletion strains, locus YMR078C, strain ctf18, hits give low values 1.02 | S. cerevisiae deletion strains, locus YMR125W, strain sto1, hits give low values 0.952 | S. cerevisiae deletion strains, locus YMR129W, hits give low values 0.993 | S. cerevisiae deletion strains, locus YMR205C, strain PFK2, hits give low values 1.06 | S. cerevisiae deletion strains, locus YMR223W, strain ubp8, hits give low values 0.99 | S. cerevisiae deletion strains, locus YMR231W, strain pep5, hits give low values 0.995 | S. cerevisiae deletion strains, locus YMR263W, strain SAP30, hits give low values 1.01 | S. cerevisiae deletion strains, locus YMR307W, strain GAS1, hits give low values 0.979 | S. cerevisiae deletion strains, locus YNL067W, strain RPL9B, hits give low values 1.01 | S. cerevisiae deletion strains, locus YNL071W, strain lat1, hits give low values 0.997 | S. cerevisiae deletion strains, locus YNL183C, strain NPR1, hits give low values 0.948 | S. cerevisiae deletion strains, locus YNL209W, strain ssb2, hits give low values 0.999 | S. cerevisiae deletion strains, locus YNL233W, strain BNI4, hits give low values 1.01 | S. cerevisiae deletion strains, locus YNL248C, strain rpa49, hits give low values 0.978 | S. cerevisiae deletion strains, locus YNL250W, strain rad50, hits give low values 1.01 | S. cerevisiae deletion strains, locus YNL271C, strain bni1, hits give low values 1.01 | S. cerevisiae deletion strains, locus YNL298W, strain CLA4, hits give low values 1 | S. cerevisiae deletion strains, locus YNL307C, strain MCK1, hits give low values 1.02 | S. cerevisiae deletion strains, locus YNL322C, strain KRE1 (second series), hits give low values 1.01 | S. cerevisiae deletion strains, locus YNR049C, strain mso1, hits give low values 1.01 | S. cerevisiae deletion strains, locus YNR052C, strain pop2, hits give low values 1.01 | S. cerevisiae deletion strains, locus YOL006C, strain TOP1, hits give low values 0.941 | S. cerevisiae deletion strains, locus YOL012C, strain htz1 1.04 | S. cerevisiae deletion strains, locus YOL147C, strain pex11, hits give low values 1.01 | S. cerevisiae deletion strains, locus YOR001W, strain rrp6, hits give low values 0.969 | S. cerevisiae deletion strains, locus YOR061W, strain CKA2, hits give low values 1.01 | S. cerevisiae deletion strains, locus YOR069W, strain VPS5, hits give low values 1.01 | S. cerevisiae deletion strains, locus YOR070C, strain gyp1, hits give low values 1 | S. cerevisiae deletion strains, locus YOR080W, strain dia2, hits give low values 1.01 | S. cerevisiae deletion strains, locus YOR083W, strain WHI5, hits give low values 1.05 | S. cerevisiae deletion strains, locus YOR106W, strain vam3, hits give low values 1.04 | S. cerevisiae deletion strains, locus YOR136W, strain idh2, hits give low values 1.02 | S. cerevisiae deletion strains, locus YOR144C, strain elg1, hits give low values 1.01 | S. cerevisiae deletion strains, locus YOR184W, strain ser1, hits give low values 1.06 | S. cerevisiae deletion strains, locus YOR231W, strain MKK1, hits give low values 1 | S. cerevisiae deletion strains, locus YOR265W, strain rbl2, hits give low values 1.01 | S. cerevisiae deletion strains, locus YOR270C, strain vph1, hits give low values 0.944 | S. cerevisiae deletion strains, locus YOR290C, strain snf2, hits give low values 1.01 | S. cerevisiae deletion strains, locus YOR316C, strain cot1, hits give low values 1.01 | S. cerevisiae deletion strains, locus YPL051W, strain arl3, hits give low values 0.99 | S. cerevisiae deletion strains, locus YPL078C, strain atp4, hits give low values 1.01 | S. cerevisiae deletion strains, locus YPL106C, strain sse1, hits give low values 1 | S. cerevisiae deletion strains, locus YPL240C, strain hsp82, hits give low values 0.994 | S. cerevisiae deletion strains, locus YPL241C, strain CIN2, hits give low values 1.01 | S. cerevisiae deletion strains, locus YPL256C, strain CLN2, hits give low values 0.961 | S. cerevisiae deletion strains, locus YPR119W, strain clb2, hits give low values 1.02 | S. cerevisiae deletion strains, locus YPR141C, strain kar3, hits give low values 1.01 | S. cerevisiae deletion strains, locus YPR163C, strain tif3, hits give low values 1.01 | S. cerevisiae deletion strains, locus YPR167C, strain met16, hits give low values 1.02 | S. cerevisiae deletion strains, strain wtn01, hits give low values 1.02 | S. cerevisiae strains, strain wild type, hits give low values 1.01
